Inconclusive results are not listed. The source made the active and inactive calls. Unless noted, calls come from the whole dose curve; as a rule, active = well fitted curve in the direction sought with a large enough effect; inconclusive = small, poorly fitted or top-dose-only effect, or another doubt; inactive = no such curve, though single readings can be large; an effect the other way counts as inactive or inconclusive.
Key:
[1] = Cell Viability - LYMP2-001 (AID 921);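 note: cells exposed to compound for 24 h at 37 °C; nearly all actives have a fitted effect of over 70% in size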
Outline: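 A lymphoblastoid cell line of human origin was treated with library compounds across a concentration series for 24 hours, and viable cell number was estimated from ATP-driven luciferase light output. Hill modeling gave AC50.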

[2] = Cell Viability - LYMP2-009 (AID 968);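 note: cells exposed to compound for 24 h at 37 °C; nearly all actives have a fitted effect of over 55% in size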
[3] = Cell Viability - LYMP2-011 (AID 969); note: nearly all actives have a fitted effect of over 60% in size
Outline: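 Acute toxicity is scored as a concentration-dependent drop in intracellular ATP of a human lymphoblastoid line after 24 hr treatment. Values are AC50s modeled with the Hill equation.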

[4] = Cell Viability - LYMP2-013 (AID 970);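 note: cells exposed to compound for 24 h at 37 °C; nearly all actives have a fitted effect of over 55% in size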
Outline: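 Acute toxicity was measured in human lymphoblastoid cells (2500/well) exposed to compound titrations for 24 hr, with ATP luminescence (CellTiter-Glo) as read-out and AC50 fitted by Hill equation.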

[5] = Cell Viability - LYMP2-019 (AID 973);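 note: cells exposed to compound for 24 h at 37 °C; nearly all actives have a fitted effect of over 55% in size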
Outline: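 Cells plated at 2500/well and allowed 5 hr at 37 C before compound addition. After 24 hr incubation, CellTiter-Glo reagent was added, plates sat 30 min at room temperature, and luminescence was recorded.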

[6] = Cell Viability - LYMP2-021 (AID 974);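 note: compound exposure lasts 24 hours at 37 °C; nearly all actives have a fitted effect of over 55% in size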
Outline: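 Concentration-response cytotoxicity in a human lymphoblastoid line: 24 hr treatment at 37 C in complete culture medium, tetraoctylammonium bromide as positive control, luminescent ATP quantitation as viability measure.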

[7] = Cell Viability - LYMP2-023 (AID 975)
Outline: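 Concentration-dependent drop in intracellular ATP measures acute cytotoxicity in a human lymphoblastoid line treated for 24 hours in complete culture medium. AC50 values are taken from Hill-equation fits of qHTS data.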

[8] = Cell Viability - LYMP2-025 (AID 976);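 note: cells exposed to compound for 24 h at 37 °C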
Outline: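 In qHTS format, LYMP2-025 lymphoblastoid cells in complete culture medium received compound for 24 hr; ATP-based CellTiter-Glo signal gave viability, with AC50 derived by Hill equation.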

[9] = Cell Viability - LYMP2-002 (AID 977);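 note: compound exposure lasted 24 h at 37 °C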
Outline: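 Cytotoxicity is scored as concentration-dependent loss of cellular ATP in a human lymphoblastoid line after 24 hr compound treatment at 37 C. AC50 is obtained by modelling concentration-response data with the Hill equation.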

[10] = Cell Viability - LYMP2-006 (AID 978); note: nearly all actives have a fitted effect of over 60% in size
Outline: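 In this cytotoxicity screen, the human lymphoblastoid line grew in complete medium with test compounds for 24 hr at 37 C. Cellular ATP served as the viability signal.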

[11] = Cell Viability - LYMP2-007 (AID 979);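 note: cells exposed to compound for 24 h before reading; nearly all actives have a fitted effect of over 60% in size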
Outline: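 Acute toxicity is scored as a concentration-dependent fall in intracellular ATP in human lymphoblastoid cells treated 24 hr at 37 C, measured by luciferase luminescence; Hill-equation modelling yields AC50.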

[12] = Cell Viability - LYMP2-008 (AID 980); note: nearly all actives have a fitted effect of over 60% in size
Outline: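 Acute cytotoxicity is scored as concentration-dependent loss of cellular ATP in a human lymphoblastoid line after 24 hr treatment at 37 C. ATP is quantified by luciferase luminescence.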

[13] = Cell Viability - LYMP2-010 (AID 981)
Outline: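 Acute toxicity is scored as a concentration-dependent loss of cellular ATP in human lymphoblastoid cells after 24 hr compound exposure in complete medium. Tetraoctylammonium bromide is the positive control.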

[14] = Cell Viability - LYMP2-012 (AID 982)
[15] = Cell Viability - LYMP2-014 (AID 983);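 note: cells exposed to compound for 24 h at 37 °C; nearly all actives have a fitted effect of over 50% in size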
Outline: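 Decrease in intracellular ATP after 24 hr treatment at 37 C, measured by luciferase luminescence, indicated cytotoxicity. Concentration-response data were fitted with the standard Hill equation to give AC50.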

[16] = Cell Viability - LYMP2-016 (AID 984)
Outline: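 Concentration-dependent ATP depletion measured in LYMP2-016 lymphoblastoid cells, 24 h, 37 C; luciferase-based luminescent detection; Hill-equation AC50.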

[17] = Cell Viability - LYMP2-018 (AID 985);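 note: compound exposure lasted 24 hr at 37 °C; nearly all actives have a fitted effect of over 50% in size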
Outline: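 Acute cytotoxicity is scored as a concentration-dependent drop in intracellular ATP after 24 hr exposure of the lymphoblastoid line in complete culture medium, measured by luciferase luminescence. Potency is expressed as AC50 from Hill modelling.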

[18] = Cell Viability - LYMP2-020 (AID 986)
Outline: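 Acute cytotoxicity in a human lymphoblastoid line is scored as a concentration-dependent fall in cellular ATP after 24 hr at 37 C in complete medium. The positive control is tetraoctylammonium bromide, and potency is given as Hill-fit AC50.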

[19] = Cell Viability - LYMP2-022 (AID 987); note: nearly all actives have a fitted effect of over 55% in size
Outline: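 Acute toxicity in a human lymphoblastoid line is scored as decreased intracellular ATP after 24 hr compound treatment at 37 C. ATP is measured by CellTiter-Glo luminescence; curves are fitted with the Hill equation to give AC50.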

[20] = Cell Viability - LYMP2-024 (AID 988); note: nearly all actives have a fitted effect of over 60% in size
Outline: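 Acute toxicity is measured as concentration-dependent loss of intracellular ATP in a human lymphoblastoid line treated 24 hours at 37 C. Luciferase luminescence quantifies ATP; AC50 values come from standard Hill-equation modelling.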

[21] = Cell Viability - LYMP2-026 (AID 989);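 note: cells exposed to compound for 24 h at 37 °C; nearly all actives have a fitted effect of over 50% in size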
Outline: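 Concentration-dependent loss of intracellular ATP in human lymphoblastoid cells after 24 hr at 37 C, quantified by luciferase luminescence. AC50 derived from standard Hill equation.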

[22] = target: Voltage-gated inwardly rectifying potassium channel KCNH2 (Homo sapiens) (UniProt Q12809); assay: qHTS Assay for Small Molecule Inhibitors of the Human hERG Channel Activity (AID 588834);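 note: lower thallium flux fluorescence means stronger hERG block; nearly all actives have a fitted effect of over 50% in size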
Voltage-gated inwardly rectifying potassium channel KCNH2 (Homo sapiens), sequence (Q12809 whole entry, looked up): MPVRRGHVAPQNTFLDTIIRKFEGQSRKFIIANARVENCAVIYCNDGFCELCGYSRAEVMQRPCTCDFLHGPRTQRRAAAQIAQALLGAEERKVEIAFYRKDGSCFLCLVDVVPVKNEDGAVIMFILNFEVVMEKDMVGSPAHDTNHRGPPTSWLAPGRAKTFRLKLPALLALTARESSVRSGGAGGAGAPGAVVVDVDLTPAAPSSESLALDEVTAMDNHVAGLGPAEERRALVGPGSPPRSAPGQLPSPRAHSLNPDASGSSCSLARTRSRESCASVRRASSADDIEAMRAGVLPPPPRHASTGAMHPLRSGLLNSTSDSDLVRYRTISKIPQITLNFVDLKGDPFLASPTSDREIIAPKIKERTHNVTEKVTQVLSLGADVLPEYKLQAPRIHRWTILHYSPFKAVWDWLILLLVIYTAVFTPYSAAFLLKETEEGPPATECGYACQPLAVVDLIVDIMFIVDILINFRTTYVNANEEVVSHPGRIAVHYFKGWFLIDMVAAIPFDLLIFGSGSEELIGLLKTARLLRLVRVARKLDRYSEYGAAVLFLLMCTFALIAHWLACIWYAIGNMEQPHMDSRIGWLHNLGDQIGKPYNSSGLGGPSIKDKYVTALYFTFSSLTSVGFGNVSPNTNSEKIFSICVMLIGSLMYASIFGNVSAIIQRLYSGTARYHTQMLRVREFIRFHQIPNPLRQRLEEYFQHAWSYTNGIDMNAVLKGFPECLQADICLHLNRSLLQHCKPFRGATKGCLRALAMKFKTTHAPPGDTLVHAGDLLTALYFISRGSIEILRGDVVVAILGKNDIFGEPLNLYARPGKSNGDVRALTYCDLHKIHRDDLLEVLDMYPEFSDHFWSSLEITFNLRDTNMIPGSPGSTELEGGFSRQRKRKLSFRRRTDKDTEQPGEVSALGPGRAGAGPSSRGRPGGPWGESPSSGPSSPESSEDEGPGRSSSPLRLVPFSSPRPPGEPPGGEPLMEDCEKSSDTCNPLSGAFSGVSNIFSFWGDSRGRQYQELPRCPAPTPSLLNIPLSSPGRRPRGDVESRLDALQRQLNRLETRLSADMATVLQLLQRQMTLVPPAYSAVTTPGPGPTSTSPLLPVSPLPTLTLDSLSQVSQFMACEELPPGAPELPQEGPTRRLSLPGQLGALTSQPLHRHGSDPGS
Outline: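 Blockade is seen as reduced FluxOR thallium-flux fluorescence in U2OS cells expressing hERG from a BacMam construct, in Opti-MEM with 2% FCS. Concentration-response data fitted to the Hill equation for AC50.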

[23] = qHTS assay to identify small molecules that stimulate interleukin-8 (IL-8) secretion (AID 651758; active = well fitted activation curve with a large enough effect in the signal ratio; the % refers to the signal ratio)
Outline: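 Secreted IL-8 measured by TR-FRET sandwich (cryptate and XL665 antibodies) from THP-1 cells exposed to compound overnight (16 hrs, 37 C).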

[24] = target: Nuclear receptor ROR-gamma (Homo sapiens) (UniProt P51449); assay: qHTS assay for small molecule antagonists of the retinoid-related orphan receptor gamma (ROR-gamma) signaling pathway (AID 651802); note: nearly all actives have a fitted effect of over 60% in size
Nuclear receptor ROR-gamma (Homo sapiens), sequence (P51449 whole entry, looked up): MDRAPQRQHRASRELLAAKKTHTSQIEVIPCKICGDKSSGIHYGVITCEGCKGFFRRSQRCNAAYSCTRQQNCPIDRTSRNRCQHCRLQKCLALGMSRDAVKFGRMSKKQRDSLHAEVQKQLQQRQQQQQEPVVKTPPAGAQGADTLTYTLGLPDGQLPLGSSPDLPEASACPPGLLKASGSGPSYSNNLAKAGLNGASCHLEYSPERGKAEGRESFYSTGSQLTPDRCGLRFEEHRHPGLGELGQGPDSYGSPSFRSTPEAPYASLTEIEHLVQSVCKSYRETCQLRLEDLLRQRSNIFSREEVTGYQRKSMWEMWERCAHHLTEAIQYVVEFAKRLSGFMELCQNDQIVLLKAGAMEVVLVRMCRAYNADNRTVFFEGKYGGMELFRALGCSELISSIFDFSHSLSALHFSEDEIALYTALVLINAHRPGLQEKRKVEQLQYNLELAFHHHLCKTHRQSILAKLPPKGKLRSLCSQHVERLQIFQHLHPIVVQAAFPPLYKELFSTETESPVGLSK
Outline: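 Antagonism is scored as a fall in luminescence from a RORE-luciferase reporter in CHO cells expressing ROR under a TET-inducible promoter, measured 16hr after doxycycline induction in the presence of compound.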

[25] = qHTS assay for small molecule antagonists of the retinoid-related orphan receptor gamma (ROR-gamma) signaling pathway - cell viability counter screen (AID 720652; active = well fitted curve in the direction sought with a large enough effect in the repeat runs; an effect the other way counts as inactive or inconclusive;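 note: compound exposure lasted 16 hr before ATP read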)
Outline: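 Cytotoxicity is quantified via intracellular ATP (CellTiter-Glo luminescence) in doxycycline-induced CHO ROR response element-luciferase reporter cells treated with compound for 16 hr at 37 C, 5% CO2.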

Measured: Potency
Potency is the fitted concentration of half-maximal effect.

ClC1=C(Cl)C(Cl)(Cl)C(Cl)=C1Cl
active: [1] 5.01 µM | [2] 7.94 µM | [3] 6.31 µM | [4] 6.31 µM | [5] 6.31 µM | [6] 6.31 µM | [7] 5.01 µM | [8] 10 µM | [9] 6.31 µM | [10] 7.94 µM | [11] 3.16 µM | [12] 3.16 µM | [13] 5.01 µM | [14] 6.31 µM | [15] 7.94 µM | [16] 6.31 µM | [17] 7.94 µM | [18] 7.94 µM | [19] 6.31 µM | [20] 3.16 µM | [21] 10 µM | [22] 22.4 µM | [23] 29.8 µM | [24] 13.3 µM | [25] 11.9 µM

Source: PubChem BioAssay (NCATS)
